Hits are enriched below; roughly 19% of the tested compounds scored in any of these assays.
SW480 rerep: A quantitative high throughput screen for small molecules that induce DNA re-replication in SW480 colon adenocarcinoma cells; AID 624297, 2012; SW480 DNA re-replication, Hoechst DNA content imaging, 48 h; Potency, µM (titrated, usually from 46.1 µM), for the others: top-dose re-replication activation, usual class: activators; 340,000 compounds, 1.8% hits; further: potency means the concentration at half of the fitted maximal effect; % of control where 0% means no effect; nearly all actives have a fitted effect of over 55% in size
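DNA re-replication was detected as more nuclei of elevated Hoechst intensity after 48 hr exposure to compound (23 nL pinned per well of 250 cells).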
Chronic BCR inh: qHTS Assay to Find Inhibitors of Chronic Active B-Cell Receptor Signaling; ABC-DLBCL IkBa-CBG/CBR reporter, luminescence ratio, 4 h; Potency, µM (series often up to 46.1 µM), inactives show at the top dose activity change, negative = inhibition, most hits filed as inhibitors; 340,000 compounds, 0.05% hits; active means well fitted inhibition curve with a large enough effect in the signal ratio, with a control signal flat, not every such curve was filed as active; inconclusive means small, poorly fitted or top-dose-only effect, or effect the other way, or a change in a side signal; the % refers to the signal ratio;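 further: potency means the concentration at half of the fitted maximal effect; plate controls were basal doxycycline-induced cells for no effect and cells given 10 µM MG132 for full effect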
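TMD8 ABC-DLBCL cells carrying doxycycline-inducible green luciferase fused to IkappaBalpha plus unfused red luciferase were exposed to compounds (up to 46 uM) for 4 hrs at 37C. Activity came from the overlap-corrected green/red luminescence ratio.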
IL1B secr inh: qHTS for Inhibitors of Inflammasome Signaling: IL-1-beta AlphaLISA Primary Screen | THP-1 LPS/ATP IL-1B secretion, AlphaLISA, 16 h; active compounds read low | activity change, % at 57.5 µM | 360,000 compounds, 4.7% hits; in the data active means activity change below about -50%; inconclusive means mostly about -30% to -49%; further: on the % scale 0 is the no-effect control and ±100 the full control effect
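THP-1 cells pretreated 1 hr with compounds (up to 57.5 uM final), then stimulated with LPS (250 ng/mL final) plus ATP (1.25 mM final); secreted IL-1B measured by AlphaLISA after 16 hr, decreased signal indicating inhibition.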
MCF10A rerep: A quantitative high throughput screen for small molecules that induce DNA re-replication in MCF 10a normal breast cells; Potency, µM (top dose mostly 46.1 µM), inactives show at the highest dose activity, positive = re-replication, most hits filed as activators; 350,000 compounds, 2.9% hits; MCF 10A DNA re-replication, Hoechst nuclear intensity, 48 h; further: potency means the concentration at half of the fitted maximal effect; % of control where 0% means no effect; nearly all actives have a fitted effect of over 50% in size
DT40 TDP1 CPT: qHTS for Inhibitors of human tyrosyl-DNA phosphodiesterase 1 (TDP1): qHTS in cells in presence of CPT; chicken DT40 Tdp1-/-;hTDP1 cells + 20 nM CPT, ATP luminescence, 48 h; Potency, µM (titrated, usually from 46.2 µM), inactives show at the top dose activity change, negative = growth inhibition, actives largely listed as inhibitors; 420,000 compounds, 12% hits; AID 686979, 2013; further: potency means the concentration at half of the fitted maximal effect; on the % scale 0 is the no-effect control and ±100 the full control effect; nearly all actives have a fitted effect of over 55% in size
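Chicken DT40 Tdp1-/- cells complemented with human TDP1, 400 cells/well, exposed to compounds plus 20 nM camptothecin for at least 48 h at 37 C; viability read as ATP content by CellTiter-Glo luminescence.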
TDP1 cell noCPT: qHTS for Inhibitors of human tyrosyl-DNA phosphodiesterase 1 (TDP1): qHTS in cells in absence of CPT; 420,000 compounds, 15% hits; Potency, µM (top dose mostly 46.2 µM), for the others: top-dose activity change, negative = growth inhibition, usual class: inhibitors; DT40 Tdp1-/- hTDP1 cells, no CPT, ATP luminescence, 48 h; further: potency means the concentration at half of the fitted maximal effect; on the % scale 0 is the no-effect control and ±100 the full control effect; nearly all actives have a fitted effect of over 55% in size
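Growth kinetics read by CellTiter-Glo luminescence after ≥48 hr at 37 °C. Cells: DT40 Tdp1-/- stably carrying human TDP1, 400 per well, compound exposure in the absence of CPT (DMSO vehicle).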
* = called active by the depositor; ! = a repeat was not active; [ ] = dose if it differs, or a comment. Unless noted, the call rests on the fitted dose curve; in most records, active means well fitted curve in the direction sought with a large enough effect; inconclusive means small, poorly fitted or top-dose-only effect, or another doubt; inactive means no such curve, though single readings can be large; an effect the other way counts as inactive or inconclusive.

Cc1ccccc1NC(=O)/C=C/c1cccs1 was read as SW480 rerep -13%, Chronic BCR inh inconclusive, IL1B secr inh -25, MCF10A rerep -3%, DT40 TDP1 CPT inconclusive and TDP1 cell noCPT inconclusive.
For CC1CCN(C(=O)C2CCN(S(=O)(=O)c3ccc4c(c3)CC(C)N4C(=O)C3CC3)CC2)CC1 (centres undefined) the results were SW480 rerep 0%, Chronic BCR inh 9%, IL1B secr inh -30, MCF10A rerep -11%, DT40 TDP1 CPT -17% and TDP1 cell noCPT inconclusive.
C=CCOC(=O)C1=C(C)NC(SC)=C(C#N)C1c1ccc(OCC)cc1 (centres undefined) was read as SW480 rerep 3%, Chronic BCR inh inconclusive, IL1B secr inh -75*!, MCF10A rerep inconclusive, DT40 TDP1 CPT inconclusive and TDP1 cell noCPT inconclusive.
Screening CS(=O)(=O)N(CC(=O)N1CCC(C(N)=O)CC1)Cc1ccc(Cl)c(Cl)c1 returned SW480 rerep -4%, Chronic BCR inh 0%, IL1B secr inh -3, MCF10A rerep -1%, DT40 TDP1 CPT 0% and TDP1 cell noCPT inconclusive.
Screening Cc1cc(C(=O)CSc2nc(N)cc(=O)[nH]2)c(C)n1-c1ccc(OC(F)F)cc1 returned SW480 rerep -3%, Chronic BCR inh inconclusive, IL1B secr inh -9, MCF10A rerep 6%, DT40 TDP1 CPT 2.6µM* and TDP1 cell noCPT 1.8µM*.
Cc1ccc(NC(=O)CN2C(=O)NC3(CCCc4ccccc43)C2=O)cc1S(=O)(=O)N1CCOCC1 (centres undefined) was read as SW480 rerep 5%, Chronic BCR inh inconclusive, IL1B secr inh -10, MCF10A rerep -1%, DT40 TDP1 CPT -9% and TDP1 cell noCPT inconclusive.
CC(CNCCCn1cnc2c(OCc3ccccc3)ncnc21)c1ccccc1 (centres undefined) was read as SW480 rerep 15%, IL1B secr inh -17, MCF10A rerep inconclusive, DT40 TDP1 CPT inconclusive and TDP1 cell noCPT inconclusive.
Screening COc1ccc(/C=C2\SC(=S)N(CCC(=O)N3CCCCC3CCO)C2=O)cc1 (centres undefined) returned SW480 rerep -12%, Chronic BCR inh inconclusive, IL1B secr inh -9, MCF10A rerep 16%, DT40 TDP1 CPT inconclusive and TDP1 cell noCPT inconclusive.
For CCOc1ccc(-c2nnc(-c3cccnc3)o2)cc1OCC the results were SW480 rerep -9%, Chronic BCR inh 1%, IL1B secr inh -7, MCF10A rerep 19%, DT40 TDP1 CPT inconclusive and TDP1 cell noCPT 16µM*.
Nc1nc(N)c(N=O)c(Nc2ccc(Cl)c(Cl)c2)n1 was read as IL1B secr inh -7, DT40 TDP1 CPT 4.1µM* and TDP1 cell noCPT 7.3µM*.
COc1ccc(CC(=O)NCc2ccc3c(c2)OCO3)cc1 was read as SW480 rerep 3%, Chronic BCR inh inconclusive, IL1B secr inh 2, MCF10A rerep -3%, DT40 TDP1 CPT -11% and TDP1 cell noCPT -40%.
Screening CN1CCN(c2ncc3ncc(=O)n(C4CC4)c3n2)CC1 returned DT40 TDP1 CPT -10% and TDP1 cell noCPT -10%.
COc1c(C)cccc1C(=O)Nc1ccc(CN2CCOCC2)cc1 was read as SW480 rerep 0%, Chronic BCR inh 7%, IL1B secr inh -15, MCF10A rerep -8%, DT40 TDP1 CPT -3% and TDP1 cell noCPT -19%.
For CCOC(=O)C1(C)CCCN1C(=O)c1ccc(OC)c(F)c1 (centres undefined) the results were IL1B secr inh -18, DT40 TDP1 CPT 6% and TDP1 cell noCPT -8%.
COc1cc(C=NNC(=O)c2ccccc2-n2cccc2)ccc1O was read as SW480 rerep inconclusive, Chronic BCR inh -12%, IL1B secr inh 9, MCF10A rerep inconclusive, DT40 TDP1 CPT 26µM* and TDP1 cell noCPT inconclusive.
For COc1cc(/C=c2\sc3n(c2=O)C(c2ccccc2)C(c2ccccc2)=NN=3)ccc1O (centres undefined) the results were SW480 rerep 6%, Chronic BCR inh -11%, IL1B secr inh inconclusive, MCF10A rerep inconclusive, DT40 TDP1 CPT inconclusive and TDP1 cell noCPT 15µM*.
`Cc1onc(-c2ccccc2Cl)c1C(=O)NCc1ccco1` gave SW480 rerep 3%, Chronic BCR inh 0%, IL1B secr inh -77*, MCF10A rerep 2%, DT40 TDP1 CPT inconclusive and TDP1 cell noCPT -11%.
Screening COc1ccccc1NC(=O)c1ccc(S(=O)(=O)N(C)c2ccccc2)cc1 returned SW480 rerep 15%, Chronic BCR inh 5%, IL1B secr inh -16, MCF10A rerep 11%, DT40 TDP1 CPT 3% and TDP1 cell noCPT inconclusive.
For CCCCN1C(=O)C2Cc3c([nH]c4ccccc34)CN2C1=S (centres undefined) the results were SW480 rerep -2%, Chronic BCR inh inconclusive, IL1B secr inh -88*, MCF10A rerep inconclusive, DT40 TDP1 CPT -27% and TDP1 cell noCPT inconclusive.
`O=C(Nc1cccc(C(=O)O)c1)/C(=C\c1ccc2c(c1)OCO2)NC(=O)c1ccco1` gave SW480 rerep -18%, Chronic BCR inh inconclusive, IL1B secr inh 2, MCF10A rerep 0.58µM*, DT40 TDP1 CPT -2% and TDP1 cell noCPT -1%.
`Cc1ccc2nc(-c3ccc(F)cc3)c(Cc3ccccc3C(F)(F)F)n2c1` gave IL1B secr inh 14, DT40 TDP1 CPT inconclusive and TDP1 cell noCPT inconclusive.
For COc1cc(NC(=O)c2cc(C)nc3c2c(C)nn3-c2ccccc2Cl)cc(OC)c1 the results were DT40 TDP1 CPT inconclusive and TDP1 cell noCPT 23µM*.
For COc1ccccc1-c1ccc(SCC(=O)NCCc2ccccc2)nn1 the results were SW480 rerep -7%, Chronic BCR inh -10%, IL1B secr inh -14, MCF10A rerep 5%, DT40 TDP1 CPT inconclusive and TDP1 cell noCPT 23µM*.
`OC(CNCc1ccc(F)cc1)(c1ccccc1)c1ccc(F)cc1` (centres undefined) gave SW480 rerep 2%, Chronic BCR inh -10%, IL1B secr inh inconclusive, MCF10A rerep 5%, DT40 TDP1 CPT inconclusive and TDP1 cell noCPT inconclusive.
Screening Cc1ccc2nc(-c3ccc(NC(=S)NC4CC(C)(C)NC(C)(C)C4)cc3)sc2c1 returned SW480 rerep inconclusive, Chronic BCR inh -10%, IL1B secr inh -97*, MCF10A rerep 29µM*, DT40 TDP1 CPT 3.7µM* and TDP1 cell noCPT 6.5µM*.
For Cc1cccc(OCC(=O)N(Cc2ccco2)C2CCS(=O)(=O)C2)c1C (centres undefined) the results were SW480 rerep -12%, Chronic BCR inh inconclusive, IL1B secr inh 7, MCF10A rerep inconclusive, DT40 TDP1 CPT -17% and TDP1 cell noCPT inconclusive.
O=C(N/N=C/c1cn(-c2ccccc2)nc1-c1ccccc1)c1ccco1 was read as SW480 rerep 17%, Chronic BCR inh inconclusive, IL1B secr inh 11, MCF10A rerep 26%, DT40 TDP1 CPT inconclusive and TDP1 cell noCPT inconclusive.

Compound activity as filed in PubChem.
